# Test results from the supplement of paper PMC10849652.
# Targets with a hit are over-represented here; the source holds about 8,800 in all. About 0.5% of all pairs of compound and target were hits. A number with no mark means an inactive call.
# Assays:
# Experiment in all cases: log2 fold change, soluble protein after heating vs DMSO (PISA); higher = thermal stabilisation; K562 lysate, 10 uM; active = over 0.2 and 3.5 SD of the protein, either way, in both replicates (recomputed)
# [1] = compound: CCCS(=O)(=O)Nc1ccc(F)c(C(=O)c2c[nH]c3ncc(-c4ccc(Cl)cc4)cc23)c1F [vemurafenib]
# Outline: (§1)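 K562 pellets were dounce-homogenised in PBS pH 7.4 containing 1 mM MgCl2, and the crude extract, at 1 mg/mL protein, was exposed to 10 μM compound for 30 min. Aliquots were heated for 3 min across 48°C-58°C, pooled, brought to 0.5% NP-40 at 4°C and spun at 21,000xg for 90 min, with the supernatant taken as soluble protein. TMTpro 16plex LC-MS/MS with equalised channel sums quantified that protein. Values are log-two fold changes in thermal stability relative to solvent controls, taken from duplicates.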
# [2] = compound: CCCS(=O)(=O)Nc1ccc(F)c(C(=O)c2c[nH]c3ncc(Cl)cc23)c1F
# Outline: as §1
# [3] = compound: CCN(CCCOc1ccc2c(Nc3cc(CC(=O)Nc4cccc(F)c4)[nH]n3)ncnc2c1)CCOP(=O)(O)O [barasertib]
# Outline: as §1
# [4] = compound: CC[C@@H]1C(=O)N(C)c2cnc(Nc3ccc(C(=O)NC4CCN(C)CC4)cc3OC)nc2N1C1CCCC1
# Outline: as §1
# [5] = compound: CC[C@@H]1C(=O)N(C)c2cnc(Nc3ccc(C(=O)N[C@H]4CC[C@H](N5CCN(CC6CC6)CC5)CC4)cc3OC)nc2N1C(C)C [volasertib]
# Outline: as §1
# [6] = compound: CCn1c(C(=O)N(C2CC2)C2CC2)cc2c3c(ncn3C)c(Nc3cc(C)n(C)n3)nc21
# Outline: as §1
# [7] = compound: CCn1cc(-c2ccnc3[nH]c(-c4cccc(CN(C)C)c4)cc23)c(-c2ccc(NC(=O)N(C)C)cc2)n1
# Outline: as §1
# [8] = compound: CN1CCC(CNc2ccc3ncc(-c4cccc(OC(F)(F)F)c4)n3n2)CC1
# Outline: as §1
# [9] = compound: CN1CCN(CCOc2cc(OC3CCOCC3)c3c(Nc4c(Cl)ccc5c4OCO5)ncnc3c2)CC1 [saracatinib]
# Outline: as §1
# [10] = compound: CN1CCN(c2nc(C3=C(c4c[nH]c5ccccc45)C(=O)NC3=O)c3ccccc3n2)CC1 [sotrastaurin]
# Outline: as §1
# [11] = compound: CN1CC[C@H](c2c(O)cc(O)c3c(=O)cc(-c4ccccc4Cl)oc23)[C@H](O)C1 [alvocidib]
# Outline: as §1
# [12] = compound: CN1CCc2c(c3ccccc3n2Cc2ccc(C(=O)NO)cc2)C1 [Tubastatin A]
# Outline: as §1
# [13] = compound: CNC(=O)C1=CC=CC=C1NC2=NC(=NC=C2Cl)NC3=C(C=C(C=C3)N4CCOCC4)OC
# Outline: as §1
# [14] = compound: CNC(=O)c1ccc(Nc2ncc(C(F)(F)F)c(NCc3nccnc3N(C)S(C)(=O)=O)n2)cc1 [defactinib]
# Outline: as §1
# [15] = compound: CNc1nc(-c2ccc3c(N)n[nH]c3c2)cc(N2C[C@@H](C(=O)NC3CCCCC3)CC[C@H]2C)n1
# Outline: as §1
# [16] = compound: COC(=O)N[C@@H](C)CNc1nccc(-c2cn(C(C)C)nc2-c2cc(Cl)cc(NS(C)(=O)=O)c2F)n1 [encorafenib]
# Outline: as §1
# [17] = compound: COC(=O)[C@H](CCSC)NC(=O)C1=C(C=C(C=C1)NC[C@H](CS)N)C2=CC=CC=C2
# Outline: as §1
# [18] = compound: COc1cc(Nc2ncc3c(n2)-c2ccc(Cl)cc2C(c2c(F)cccc2OC)=NC3)ccc1C(=O)O [alisertib]
# Outline: as §1
# [19] = compound: COc1cc2nc(-c3cc(F)ccc3O)nc(N[C@@H]3CNC[C@H]3C(C)(C)O)c2cc1OC
# Outline: as §1
# [20] = compound: COc1cc2ncnc(Nc3ccc(F)c(Cl)c3)c2cc1OCCCN1CCOCC1 [gefitinib]
# Outline: as §1
# Sequence of UniProt Q8N4C8 (Q8N4C8 whole entry, looked up): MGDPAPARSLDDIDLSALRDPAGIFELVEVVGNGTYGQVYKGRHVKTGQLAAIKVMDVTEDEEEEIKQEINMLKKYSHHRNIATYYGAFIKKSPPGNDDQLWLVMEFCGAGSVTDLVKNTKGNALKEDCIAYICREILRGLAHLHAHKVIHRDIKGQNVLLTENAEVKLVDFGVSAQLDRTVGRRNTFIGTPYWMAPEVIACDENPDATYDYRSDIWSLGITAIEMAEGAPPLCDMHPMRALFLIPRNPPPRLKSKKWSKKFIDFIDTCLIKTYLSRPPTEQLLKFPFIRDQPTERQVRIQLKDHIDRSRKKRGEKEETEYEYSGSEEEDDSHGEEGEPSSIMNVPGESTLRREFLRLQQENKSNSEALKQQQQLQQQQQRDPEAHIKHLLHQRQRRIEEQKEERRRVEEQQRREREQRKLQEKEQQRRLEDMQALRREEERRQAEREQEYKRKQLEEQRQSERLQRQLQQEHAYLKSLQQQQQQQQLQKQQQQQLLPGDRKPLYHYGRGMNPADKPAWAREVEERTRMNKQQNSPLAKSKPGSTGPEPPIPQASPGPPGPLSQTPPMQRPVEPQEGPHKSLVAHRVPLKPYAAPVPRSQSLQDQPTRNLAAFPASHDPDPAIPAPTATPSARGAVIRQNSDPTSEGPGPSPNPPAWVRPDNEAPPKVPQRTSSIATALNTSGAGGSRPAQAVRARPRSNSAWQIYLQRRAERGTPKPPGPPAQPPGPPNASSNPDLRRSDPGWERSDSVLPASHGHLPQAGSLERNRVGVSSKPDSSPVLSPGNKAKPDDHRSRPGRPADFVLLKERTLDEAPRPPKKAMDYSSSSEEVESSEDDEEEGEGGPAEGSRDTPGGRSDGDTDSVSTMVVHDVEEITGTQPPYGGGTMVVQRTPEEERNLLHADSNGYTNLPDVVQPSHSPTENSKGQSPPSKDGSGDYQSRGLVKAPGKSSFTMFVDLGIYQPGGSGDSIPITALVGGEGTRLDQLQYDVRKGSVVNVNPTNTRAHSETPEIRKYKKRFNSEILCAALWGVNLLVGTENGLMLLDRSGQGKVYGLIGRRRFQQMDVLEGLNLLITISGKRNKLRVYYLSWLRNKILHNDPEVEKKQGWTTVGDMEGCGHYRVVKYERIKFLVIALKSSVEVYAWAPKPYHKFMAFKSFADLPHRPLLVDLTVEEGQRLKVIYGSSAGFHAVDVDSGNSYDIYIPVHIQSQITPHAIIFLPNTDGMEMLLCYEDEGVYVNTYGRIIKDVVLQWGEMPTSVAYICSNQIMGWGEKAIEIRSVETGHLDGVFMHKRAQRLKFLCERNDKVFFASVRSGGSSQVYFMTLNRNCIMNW
# Sequence of UniProt Q9UBU8 (Q9UBU8 whole entry, looked up): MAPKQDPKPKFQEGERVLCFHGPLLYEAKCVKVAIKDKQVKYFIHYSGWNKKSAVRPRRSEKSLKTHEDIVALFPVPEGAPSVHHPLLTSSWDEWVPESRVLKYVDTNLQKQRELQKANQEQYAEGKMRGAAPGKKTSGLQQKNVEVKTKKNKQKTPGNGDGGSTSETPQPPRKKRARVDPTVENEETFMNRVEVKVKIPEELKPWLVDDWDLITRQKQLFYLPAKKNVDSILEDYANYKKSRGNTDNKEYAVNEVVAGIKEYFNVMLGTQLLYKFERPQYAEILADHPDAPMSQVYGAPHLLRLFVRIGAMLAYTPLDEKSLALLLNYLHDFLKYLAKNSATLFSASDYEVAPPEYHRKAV
# Sequence of UniProt Q96G25 (Q96G25 whole entry, looked up): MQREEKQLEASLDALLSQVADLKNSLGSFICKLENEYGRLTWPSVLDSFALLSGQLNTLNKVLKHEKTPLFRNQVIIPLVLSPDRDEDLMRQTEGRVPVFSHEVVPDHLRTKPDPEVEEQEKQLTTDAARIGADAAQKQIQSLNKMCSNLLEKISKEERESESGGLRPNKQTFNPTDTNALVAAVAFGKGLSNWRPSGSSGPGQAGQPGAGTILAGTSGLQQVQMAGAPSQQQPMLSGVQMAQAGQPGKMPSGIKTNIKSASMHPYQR
# Sequence of UniProt Q9Y448 (Q9Y448 whole entry, looked up): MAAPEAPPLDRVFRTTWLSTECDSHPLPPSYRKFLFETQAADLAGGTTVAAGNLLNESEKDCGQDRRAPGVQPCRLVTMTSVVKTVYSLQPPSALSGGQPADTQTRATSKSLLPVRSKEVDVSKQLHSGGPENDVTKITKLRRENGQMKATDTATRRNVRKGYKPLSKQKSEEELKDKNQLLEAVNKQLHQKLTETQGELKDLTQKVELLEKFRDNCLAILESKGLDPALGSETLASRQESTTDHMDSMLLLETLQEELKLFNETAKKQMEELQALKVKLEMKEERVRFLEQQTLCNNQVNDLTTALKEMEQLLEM
# Sequence of UniProt O00139 (O00139 whole entry, looked up): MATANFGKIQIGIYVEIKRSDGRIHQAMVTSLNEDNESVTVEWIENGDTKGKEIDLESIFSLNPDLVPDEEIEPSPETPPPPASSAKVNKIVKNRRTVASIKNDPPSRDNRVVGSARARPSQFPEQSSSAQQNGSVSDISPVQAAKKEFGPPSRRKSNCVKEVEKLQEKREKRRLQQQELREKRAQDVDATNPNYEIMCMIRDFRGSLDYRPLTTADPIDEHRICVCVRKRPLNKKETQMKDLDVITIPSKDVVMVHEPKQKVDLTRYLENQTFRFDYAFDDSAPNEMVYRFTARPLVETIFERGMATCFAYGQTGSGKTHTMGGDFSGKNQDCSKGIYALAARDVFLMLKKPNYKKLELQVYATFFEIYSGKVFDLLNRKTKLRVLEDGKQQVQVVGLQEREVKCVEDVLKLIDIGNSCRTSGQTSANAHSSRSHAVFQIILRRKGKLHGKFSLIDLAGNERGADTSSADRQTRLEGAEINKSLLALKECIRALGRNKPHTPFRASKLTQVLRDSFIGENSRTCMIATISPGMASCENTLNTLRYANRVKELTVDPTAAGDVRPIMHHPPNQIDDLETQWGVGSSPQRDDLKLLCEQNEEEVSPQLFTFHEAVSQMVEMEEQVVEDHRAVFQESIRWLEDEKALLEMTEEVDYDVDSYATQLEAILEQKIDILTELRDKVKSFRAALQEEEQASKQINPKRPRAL
# Sequence of UniProt P49917 (P49917 whole entry, looked up): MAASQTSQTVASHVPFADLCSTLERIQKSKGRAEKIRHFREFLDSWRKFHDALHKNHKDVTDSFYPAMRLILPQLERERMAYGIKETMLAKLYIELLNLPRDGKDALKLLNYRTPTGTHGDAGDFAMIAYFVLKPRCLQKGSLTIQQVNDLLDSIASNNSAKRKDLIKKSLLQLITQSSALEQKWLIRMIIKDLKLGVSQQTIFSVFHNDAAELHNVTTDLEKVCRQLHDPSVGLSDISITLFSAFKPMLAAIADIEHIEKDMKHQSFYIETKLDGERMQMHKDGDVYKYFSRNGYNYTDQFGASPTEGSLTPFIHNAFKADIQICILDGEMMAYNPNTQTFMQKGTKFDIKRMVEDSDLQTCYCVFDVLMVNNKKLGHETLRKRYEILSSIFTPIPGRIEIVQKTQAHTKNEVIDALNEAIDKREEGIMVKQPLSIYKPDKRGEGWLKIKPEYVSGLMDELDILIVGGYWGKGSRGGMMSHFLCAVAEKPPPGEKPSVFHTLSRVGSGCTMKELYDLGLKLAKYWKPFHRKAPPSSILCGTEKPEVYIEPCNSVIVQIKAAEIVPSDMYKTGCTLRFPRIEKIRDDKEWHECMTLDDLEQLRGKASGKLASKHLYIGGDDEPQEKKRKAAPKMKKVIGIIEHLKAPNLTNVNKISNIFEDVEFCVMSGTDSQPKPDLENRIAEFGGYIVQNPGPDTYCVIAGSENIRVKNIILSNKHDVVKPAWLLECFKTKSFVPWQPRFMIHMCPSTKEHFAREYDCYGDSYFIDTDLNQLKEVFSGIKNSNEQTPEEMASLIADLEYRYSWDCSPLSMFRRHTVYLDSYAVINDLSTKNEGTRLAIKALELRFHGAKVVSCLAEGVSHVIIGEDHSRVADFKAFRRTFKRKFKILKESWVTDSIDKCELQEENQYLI
# Sequence of UniProt P45983 (P45983 whole entry, looked up): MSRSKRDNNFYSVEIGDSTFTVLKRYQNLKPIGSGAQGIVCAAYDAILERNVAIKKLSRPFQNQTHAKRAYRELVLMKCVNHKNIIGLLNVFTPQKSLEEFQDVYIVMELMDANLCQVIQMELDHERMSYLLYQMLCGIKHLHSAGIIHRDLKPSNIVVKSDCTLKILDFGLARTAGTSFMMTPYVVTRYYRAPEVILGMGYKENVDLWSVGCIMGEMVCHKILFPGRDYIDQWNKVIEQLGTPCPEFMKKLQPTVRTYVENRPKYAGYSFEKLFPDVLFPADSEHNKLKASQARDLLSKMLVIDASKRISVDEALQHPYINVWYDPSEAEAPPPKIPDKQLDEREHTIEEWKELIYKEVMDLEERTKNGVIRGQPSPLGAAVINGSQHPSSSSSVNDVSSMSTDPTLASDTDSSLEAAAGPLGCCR
# Sequence of UniProt Q9BPX6 (Q9BPX6 whole entry, looked up): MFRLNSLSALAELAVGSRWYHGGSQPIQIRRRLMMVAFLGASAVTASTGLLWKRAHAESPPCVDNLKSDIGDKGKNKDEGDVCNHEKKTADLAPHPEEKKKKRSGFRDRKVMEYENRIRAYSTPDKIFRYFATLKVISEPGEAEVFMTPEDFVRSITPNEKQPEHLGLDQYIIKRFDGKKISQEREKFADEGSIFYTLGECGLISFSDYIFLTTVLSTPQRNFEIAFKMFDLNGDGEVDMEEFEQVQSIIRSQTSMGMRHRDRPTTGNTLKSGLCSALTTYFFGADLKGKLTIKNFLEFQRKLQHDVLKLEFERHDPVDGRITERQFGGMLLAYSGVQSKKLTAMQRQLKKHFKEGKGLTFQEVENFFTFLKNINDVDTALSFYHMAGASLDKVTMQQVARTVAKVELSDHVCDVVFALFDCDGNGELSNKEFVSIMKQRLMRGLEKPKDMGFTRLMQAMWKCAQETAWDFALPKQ
Target,log2 fold change [1],log2 fold change [2],log2 fold change [3],log2 fold change [4],log2 fold change [5],log2 fold change [6],log2 fold change [7],log2 fold change [8],log2 fold change [9],log2 fold change [10],log2 fold change [11],log2 fold change [12],log2 fold change [13],log2 fold change [14],log2 fold change [15],log2 fold change [16],log2 fold change [17],log2 fold change [18],log2 fold change [19],log2 fold change [20]
MED12 isoform 2 (UniProt Q93074),-0.075,0.005,0.057,-0.012,-0.065,0.037,0.002,-0.066,0.026,0.022,-0.022,-0.161,-0.02,0.029,-0.041,0.028,0.06,0.016,-0.011,0.027
KIF2A isoform 4 (UniProt O00139),-0.006,0,-0.014,-0.117,-0.032,0.042,-0.013,0.009,0.021,0.023,0,-0.148,0.005,0.01,-0.024,0.012,0.093,0.004,-0.014,0.011
MED8 isoform 2 (UniProt Q96G25),-0.022,0.018,0.081,-0.051,-0.003,0.013,0.214,-0.092,-0.002,0.091,0.026,-0.048,0.023,-0.009,0.045,0.056,-0.113,-0.07,0.059,-0.038
KNSTRN (UniProt Q9Y448),-0.012,0.021,0.022,0.01,0.004,0.086,0.063,-0.095,0.009,-0.03,0.001,-0.062,0.038,-0.029,0.053,0.074,-0.264 (active),0.043,-0.016,-0.022
MFF isoform 2 (UniProt Q9GZY8),0.019,0.027,0.027,0.032,-0.014,0.035,-0.234 (active),0.036,0.011,-0.044,-0.046,-0.038,-0.052,0.027,0.024,0.068,-0.113,0.042,-0.075,0.048
MICU1 isoform 3 (UniProt Q9BPX6),-0.055,-0.004,0.094,0.002,-0.005,0.091,0.234 (active),-0.422 (active),0.006,0.044,0.092,-0.065,0,0.026,-0.061,-0.037,-0.05,-0.025,-0.063,0.023
MRPL19 (UniProt P49406),0.026,0.029,0.001,-0.139,-0.056,0,0.026,-0.053,0.016,-0.016,-0.056,-0.119,-0.036,-0.005,-0.052,-0.003,0.042,0.037,-0.03,0.043
MORF4L1 isoform 2 (UniProt Q9UBU8),0.034,-0.017,0.007,0.016,0,-0.005,-0.036,0.131,0.038,0.019,-0.01,0.001,-0.001,-0.005,0.247 (active),-0.023,-0.021,0.045,0.044,0.008
MINK1 (UniProt Q8N4C8),-0.096,-0.107,-0.017,-0.012,0.022,0.076,-0.033,-0.09,0.007,0.079,-0.049,-0.137,0.055,0.025,0.109,-0.133,0.022,0.051,-0.003,
LAMP1 (UniProt P11279),-0.009,0.02,0.001,0.059,0.056,-0.097,-0.508 (active),0.24,0.018,0.022,-0.242,0.051,-0.013,-0.03,0.059,0.015,-0.047,0.017,0.028,0.053
LIG4 (UniProt P49917),0.041,-0.034,-0.04,-0.087,-0.182,-0.027,-0.105,0.018,0.027,0.048,0.02,-0.025,-0.04,0.063,0.005,0.048,0.415 (active),-0.049,-0.096,-0.069
MECR (UniProt Q9BV79),0.055,0.035,0.008,-0.05,-0.008,0.004,-0.043,0.023,0.095,-0.007,0.018,0.014,0.01,0.007,0.053,-0.06,0.049,0,0.04,-0.011
MIPEP (UniProt Q99797),-0.026,0.004,0.006,-0.053,-0.029,0.029,-0.05,-0.015,0.001,-0.042,0.027,0.011,-0.03,0.025,-0.067,-0.012,0.154,-0.038,-0.009,-0.007
KLC2 (UniProt Q9H0B6),0.066,0.042,0.042,-0.043,-0.074,-0.009,-0.015,-0.069,0.008,-0.016,-0.034,-0.072,0.004,-0.048,-0.006,0.01,0.043,-0.038,0.001,-0.098
LYN (UniProt P07948),0.285,0.05,0.258,-0.067,-0.134,0.004,-0.012,0.233,0.605,-0.045,0.026,-0.046,0.203,0.076,-0.092,-0.01,-0.072,0.171,0.26,-0.006
MAPK8 isoform 3 (UniProt P45983),0.06,0.022,0.007,-0.123,-0.02,-0.005,0.013,0.055,0.027,0.01,0.01,-0.111,0.541 (active),-0.07,-0.144,0.135,0,-0.022,0.003,-0.042
